Source: PubChem
Pf growth 96h – Primary qHTS for delayed death inhibitors of the malarial parasite plastid, 96 hour incubation. Potency, µM (doses to about 28.7 µM), actives largely listed as inhibitors. P. falciparum luciferase reporter growth, 96 h. 320,000 tested, 6.9% active
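Delayed-death screen, second-generation endpoint: infected erythrocytes, 2% hematocrit, 0.05% parasitemia final; 96 hours at 37 C, 5% CO2; luciferase detection reagent; luminescence decrease equals reduced growth.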
HCMV antiviral – qHTS Assay for inhibitors of the human cytomegalovirus (HCMV); 410,000 tested, 4.5% active; AID 1259415, 2018; activity change, negative = inhibition, % at 57.5 µM; HFF cells, HCMV-luciferase reporter, 72 h; stronger effect = lower value; in the data active = activity change below about -60%; inconclusive = no clear call, values can overlap the other calls; inactive = above about -39%
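Human foreskin fibroblasts infected with luciferase-reporter HCMV at MOI 1 PFU/cell, compounds at two doses. Luciferase measured 72 h post infection; normalized to buffer-only basal and Salinomycin (10uM) controls.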
Pf growth 48h – Primary qHTS for delayed death inhibitors of the malarial parasite plastid, 48 hour incubation; P. falciparum luciferase growth in erythrocytes, 48 h; Potency, µM (titrated, usually from 28.7 µM), actives largely listed as inhibitors; 310,000 tested, 5.9% active; AID 504832, 2011
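Luminescence readout; reporter = integrated firefly luciferase in P. falciparum. RBC culture at 2% hematocrit, 0.1% parasitemia final, 37 C/5% CO2; decreased signal taken as growth inhibition.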
HCV inhibitor – qHTS Assay for Inhibitors of Hepatitis C Virus (HCV). Huh7.5.1 HCVcc-Cre infection, luciferase reporter, 44 h. 340,000 tested, 3.4% active. Potency, µM (top dose mostly 41.8 µM), actives largely listed as inhibitors
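Antiviral activity was scored by luciferase reporter output from cells infected with HCVcc-Cre (~0.5 moi) in presence of compound, 44 h infection period, cells seeded 1,000/well 4 h prior.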
Hits are given with their value; – = inactive; ? = inconclusive; · = no result given. A selection: hits, their analogues and other compounds. The true share with any hit is near 13%. Unless noted, calls follow the shape of the dose curve; as a rule, active = well fitted inhibition curve with a large enough effect; inconclusive = small, poorly fitted or top-dose-only effect, or another doubt; inactive = no such curve, though single readings can be large or run the other way.

SMILES | Pf growth 96h | HCMV antiviral | Pf growth 48h | HCV inhibitor
COc1ccc(OCC(O)CN2CCC(CN3C(=O)c4cccc5cccc(c45)C3=O)CC2)cc1 (centres undefined) | – | – | 8.3µM | ?
Cc1ccccc1C(=O)N1CCC1(C)C(=O)NC(C)C (centres undefined) | · | – | · | ·
NC(=O)C1CCCN(C(=O)Nc2cccc3ccccc23)C1 (centres undefined) | – | -64 | – | –
CCOc1ccc(Nc2nc3c(c(=O)[nH]2)CCCC3)cc1 | – | – | 2.3µM | –
Cn1cc(C(c2ccccc2OCC(=O)O)c2cn(C)c3ccccc23)c2ccccc21 | 5.2µM | – | – | –
Cc1ccc(-n2c(=O)[nH]c3sc4c(c3c2=O)CCNC4)cc1C | · | – | · | ·
CCCCOc1ccc(C(=O)Nc2cc(-c3cn4cccnc4n3)ccc2OC)cc1 | · | – | · | ·
Nc1c(C(=O)NCCc2ccccc2)nnn1CC(=O)Nc1ccc(Cl)cc1 | · | – | · | ·
CCOC(=O)c1[nH]c2cc3c(cc2c1NC(=O)CN1CC(C)CC(C)C1)OCO3 (centres undefined) | 5.9µM | – | – | –
CCCCOc1ccc(CNC(=O)C2CCN(c3nnc(-n4cccc4CNc4ccc(C)cc4)s3)CC2)cc1 | · | – | · | ·
COc1ccccc1Nc1nn2c(=O)c3ccc(C(=O)NCCc4ccccc4)cc3nc2s1 | · | -99 | · | ·
Cc1ccc(-c2noc(CSc3nnc(Cc4ccccc4)n3-c3ccc(Cl)cc3)n2)cc1 | 9.3µM | – | · | ?
Cc1ccc(Nc2nc(N)nc(N)c2S(=O)(=O)c2ccccc2)cc1 | · | – | · | ·
Cc1ccc(-c2nc3cccnc3s2)cc1NS(=O)(=O)c1ccc2c(c1)OCCO2 | – | – | ? | ?
O=C1C(n2ccc3ccccc32)c2cc(Cl)ccc2N1Cc1ccc(Cl)nc1 (centres undefined) | · | – | · | ·
CCCn1c2ccccc2c2nnc(SCC(=O)OC)nc21 | – | – | – | –
CCCC1(CCC)NC(=O)N(CC(=O)Nc2ccccc2OC)C1=O | ? | -108.7 | · | –
C(=N\N1CCN(Cc2ccccc2)CC1)/c1ccc(-c2ccccc2)cc1 | – | ? | – | –
Cc1cccc(N2CCN(C(=O)C3CCCN(S(=O)(=O)c4cccc5nsnc45)C3)CC2)c1C (centres undefined) | · | – | · | ·
O=C(Nc1c(-c2ccccc2)nc2ccc(Cl)cn12)c1cccs1 | 5.2µM | ? | – | –
O=C(Cn1ncc(Cl)c(Cl)c1=O)c1ccc(Cl)cc1 | ? | -98 | – | 2.8µM
Cn1cnnc1SCC(=O)N1N=C2/C(=C/c3ccco3)CCCC2C1c1ccco1 (centres undefined) | 10µM | -61 | ? | –
CCOC(=O)c1[nH]c2ccc(OC)cc2c1NC(=O)C(C)N1CCC2(CC1)OCCO2 (centres undefined) | – | · | ? | ·
Cc1ccc(-c2c(C(=O)N3CCN(c4cccc(C)c4)C(C)C3)oc(=O)c3ccccc23)cc1 (centres undefined) | · | -70.1 | · | ·
Cc1nc(-c2ccc(F)cc2)c(CC(=O)N(C)CC(=O)Nc2ccc(Cl)c(C(F)(F)F)c2)s1 | · | – | · | –
SMILES | Pf growth 96h | HCMV antiviral | Pf growth 48h | HCV inhibitor
CCCCn1nnnc1C(c1cc2ccccc2o1)N(C)Cc1ccccc1 (centres undefined) | · | – | · | ·
Cc1cc2c(cc1S(=O)(=O)NCc1ccc(F)cc1)OCCN2C | · | – | · | ·
O=C(OCCCc1cc2ccccc2c(=O)o1)c1ccccc1C(F)(F)F | – | – | – | –
Cc1cccc(C)c1Nc1c(-c2ccccn2)nc2ccccn12 | – | -97 | ? | 10µM
Cc1nc2ncnn2c(C)c1CCC(=O)Oc1ccccc1 | · | -60 | – | –
O=C(CSc1ccsc1[N+](=O)[O-])NCc1ccccc1 | 14.7µM | – | – | –
Cc1ccc(SCCC(=O)NCc2ccncc2)cc1 | – | – | – | –
COc1ccc(CN2CCc3nc(N4CCN(c5ccc(F)cc5)CC4)ncc3C2)c(OC)c1OC | · | – | · | ·
COc1ccc(CN(CCC(c2ccc3c(c2)OCO3)c2ccccc2OC)C(C)=O)cc1 (centres undefined) | · | – | · | ·
COc1ccc(CN2CCN(C(=O)Cn3c(=O)oc4cc(Cl)ccc43)CC2)c(OC)c1OC | ? | ? | – | 3.5µM
Cc1ccc(NC(=O)CCn2nc(C)c(S(=O)(=O)N3CCCCC3)c2C)cc1Cl | · | – | · | ·
COc1ccc2[nH]cc(/C=C/c3cc[n+](C)cc3)c2c1 | 0.47µM | -92 | 1µM | 7.9µM
N#Cc1ccc(NC(=O)Nc2cccc(C#N)c2)cc1 | 6.6µM | – | 12µM | 10µM
C[C@@H]1CN([C@H](C)CO)C(=O)CCCn2cc(nn2)CO[C@H]1CN(C)S(=O)(=O)c1cn(C)cn1 | · | – | · | ·
Cc1c(-c2nnc(SCC(=O)Nc3ccccc3F)o2)nnn1-c1ccc(F)cc1 | · | – | · | ·
CC1CCCN(S(=O)(=O)c2ccc(NC(=O)C3CCN(C(=O)C(C)(C)C)CC3)cc2)C1 (centres undefined) | 6.6µM | ? | 5.2µM | ?
COc1ccc(C#Cc2c(-c3ccsc3)oc3ccc(N4CCOCC4)cc23)cc1 | · | – | · | ?
CC(C)(C)c1ccc(C(=O)NCc2cccnc2)cc1 | – | – | – | –
COc1ccccc1Nc1nn2c(=O)c3ccc(C(=O)NCCC4=CCCCC4)cc3nc2s1 | · | -106 | · | ·
CCOC(=O)c1ccc(NC(=O)CSc2cc(-c3ccccc3)nc(C)n2)cc1 | · | – | · | ·
CC(C)(C)C(=O)NC(=S)NNC(=O)c1ccc(-c2ccccc2)cc1 | – | · | ? | 6.3µM
COc1ccc(C(=O)Nc2nnc(SCc3cc(=O)n4cccc(C)c4n3)s2)cc1 | · | – | · | ·
Cc1ccc(-c2nn(-c3ccccc3)cc2C2CC(c3ccccc3)=NN2C(=O)CCC(=O)O)cc1 (centres undefined) | – | – | ? | –
COc1ccc(CCNc2nc(-c3ccc(OC)c(OC)c3)cc(C(F)(F)F)n2)cc1OC | · | – | · | ·
COc1ccc(Nc2cc(C)nc(NCc3ccccc3)n2)cc1 | 1.7µM | ? | 0.47µM | ?
Cc1cccc(NC(=O)CSc2ncc(-c3ccc(Br)cc3)[nH]2)c1 | · | – | · | ·
COc1cccc(C2c3[nH]c4ccccc4c3C[C@H]3C(=O)N(C)CC(=O)N23)c1 (some centres undefined) | 7.4µM | – | 7.4µM | –
COc1ccc(NS(=O)(=O)c2cc3[nH]c(=O)c(=O)[nH]c3cc2C)cc1Cl | · | – | · | ·
O=C(Nc1ccc(NC(=O)c2ccc(Br)cc2)c(Cl)c1)c1ccc(Br)cc1 | · | – | · | ·
O=C(c1ccccc1)N1N=C(c2ccccc2)CC1c1ccc2nccnc2c1 (centres undefined) | ? | – | 9.3µM | –
